The source made the active and inactive calls.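 The calls were made as follows: active = inhibition above the screen-wide mean plus 3 SD, about 51%; inactive = the rest.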
Each compound was assayed against ATP-binding cassette sub-family B member 6 (Homo sapiens) (UniProt Q9NP58) (assay: blockers of ABCB6-driven porphyrin uptake – K562-ABCB6 cells, flow cytometry, validation set, pilot screen (AID 588550;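 also: 0% = DMSO wells and 100% = benzethonium chloride 70 µM positive control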)). Details: K562-ABCB6 porphyrin accumulation, 1 h, at 10 µM, active compounds read high.
Sequence of ATP-binding cassette sub-family B member 6 (Homo sapiens) (Q9NP58 whole entry, looked up): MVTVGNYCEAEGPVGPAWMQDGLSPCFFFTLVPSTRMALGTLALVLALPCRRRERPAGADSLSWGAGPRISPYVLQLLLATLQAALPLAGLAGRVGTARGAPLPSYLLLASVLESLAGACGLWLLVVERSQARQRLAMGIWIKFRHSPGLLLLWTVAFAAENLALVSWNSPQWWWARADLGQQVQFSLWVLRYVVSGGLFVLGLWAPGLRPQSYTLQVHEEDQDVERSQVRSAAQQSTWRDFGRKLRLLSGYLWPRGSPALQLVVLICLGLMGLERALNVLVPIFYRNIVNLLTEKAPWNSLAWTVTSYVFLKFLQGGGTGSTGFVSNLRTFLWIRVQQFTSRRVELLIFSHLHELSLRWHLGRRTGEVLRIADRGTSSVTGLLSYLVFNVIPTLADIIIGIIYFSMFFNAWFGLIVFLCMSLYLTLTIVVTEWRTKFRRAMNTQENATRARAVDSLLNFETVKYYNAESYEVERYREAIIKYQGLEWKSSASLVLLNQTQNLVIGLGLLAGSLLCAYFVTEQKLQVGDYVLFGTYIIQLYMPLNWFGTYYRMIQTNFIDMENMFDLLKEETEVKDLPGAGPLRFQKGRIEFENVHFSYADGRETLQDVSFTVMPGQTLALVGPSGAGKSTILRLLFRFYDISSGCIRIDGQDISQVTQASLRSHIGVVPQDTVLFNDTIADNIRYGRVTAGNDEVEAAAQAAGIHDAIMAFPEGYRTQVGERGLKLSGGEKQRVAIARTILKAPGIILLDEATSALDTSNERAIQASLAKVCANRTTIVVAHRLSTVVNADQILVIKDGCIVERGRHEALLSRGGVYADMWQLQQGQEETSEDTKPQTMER

inhibition, inactive:
Cc1oc2cc(O)cc(O)c2c(=O)c1-c1ccc2c(c1)OCCCO2 8%
O=C(c1ccco1)N1CCCN(Cc2nc(-c3ccc4c(c3)OCO4)no2)CC1 10%
COc1ccc2nc(S(=O)Cc3ncc(C)c(OC)c3C)[nH]c2c1 (stereo not given) -7%
CSCCC(NC(C)=O)C(=O)Oc1ccc2c3c(c(=O)oc2c1)CCCC3 (stereo not given) 11%
CCOC(=O)C1NN=C(C(=O)c2ccccc2)C1c1ccc(Cl)cc1 (stereo not given) 9%
CSCCC(NC(=O)OC(C)(C)C)C(=O)Oc1ccc2c(=O)c(-c3ccc4c(c3)OCCO4)coc2c1 (stereo not given) 1%
COc1cc2c(cc1OC)/C(=C/c1ccc(Cl)cc1)C(=O)OC2 1%
COc1ccc(-c2coc3c(CN4CCOCC4)c(O)ccc3c2=O)cc1 -5%
OCCC1CN(Cc2ccccc2-c2ccco2)CCN1C1CCCC1 (stereo not given) 1%
O=C(O)C1CCN(C(=O)COc2ccc3c4c(c(=O)oc3c2)CCC4)CC1 3%
Cc1ccc(C(=O)NCCNC(=O)c2ccccc2)cc1 4%
CC(=O)OCC(=O)[C@@]1(O)CC[C@H]2[C@@H]3CCC4=CC(=O)C=C[C@]4(C)[C@H]3[C@@H](O)C[C@@]21C 9%
CCCc1cc(C(N)=S)ccn1 -25%
Cc1ccc(Cl)c(Nc2ccccc2C(=O)O)c1Cl 2%
COc1ccccc1/C=C/C(=O)OCCN1CCOCC1 -9%
Fc1ccc(-c2cc(-c3ccccc3)nc(-n3cccn3)n2)cc1 2%
O=c1c(-c2ccccc2)c(O)c2cccc3c2n1CCC3 1%
COc1cc(CC(=O)NCCc2ccc(S(N)(=O)=O)cc2)cc(OC)c1OC 4%
CN(C)CCC(c1ccc(Cl)cc1)c1ccccn1 (stereo not given) 7%
Cc1ccc2nc(N=C(N)N)nc(C)c2c1 5%
CCn1c(N2CCN(CC(=O)c3c(C)n(C)c4ccc(OC)cc34)CC2)nc2c1c(=O)[nH]c(=O)n2C 23%
CC1(c2ccccc2)CC(C)(C)N2C(=O)C(=O)c3cccc1c32 (stereo not given) 5%
O=C(COc1cc(O)c2c(=O)c3ccccc3oc2c1)OCc1ccccc1 0%
C[N+](C)(C)CCOP(=O)([O-])OC[C@H](O)CO 22%
O=C(/C=C/Sc1ccccc1)c1ccccc1 -13%
O=C1Cc2ccccc2C(c2ccccc2)N1 (stereo not given) 9%
Cc1ccc(NC(=O)CSc2nc(O)c(Cc3ccccc3)c(=O)n2-c2ccccc2)cc1 9%
COCCn1c(SCCOc2ccccc2)nc2ccccc2c1=O 18%
CC(=O)Oc1ccc2c(=O)c(Oc3ccccc3[N+](=O)[O-])coc2c1 -4%
CCc1c(C(C)=O)oc2ccc3c(C)cc(=O)oc3c12 11%
COc1ccc(-c2[nH]ncc2CN(C)C(C)c2ccon2)c(OC)c1 (stereo not given) 11%
Cc1c(O)c(=O)ccn1C 9%
COc1ccc2cc(C(=O)Nc3ccc(S(N)(=O)=O)cc3)sc(=O)c2c1OC 7%
Cc1cnc(NC(=O)C2=C(O)c3ccccc3S(=O)(=O)N2C)s1 14%
O=C(O)c1ccc(N2C(=O)/C(=C\c3ccccc3)N=C2c2ccccc2)cc1 -15%
O=C(CCC(=O)NCCO)NCCO 2%
CC(=O)O[C@H]1C[C@@]2(C)[C@@H](C[C@@H](O)[C@H]3[C@@]4(C)CC[C@@H](O)[C@@H](C)C4CC[C@@]32C)/C1=C(\CCC=C(C)C)C(=O)O (stereo not given in full) 3%
O=C(c1cc2cc(Br)ccc2o1)N1CCCC1 9%
CCOc1ccc2nc(NC(=O)NC3CCCCC3)sc2c1 -4%
O=C(/C=C/c1c[nH]c2ccccc12)c1cccc2ccccc12 6%

Source: PubChem BioAssay
